# In the library only some 10% were active in any assay of this set; here they are far more common.
# Six1-Eya2 blk = qHTS Assay for Inhibitors of the Six1/Eya2 Interaction; Homeobox protein SIX1 (Homo sapiens) + Protein phosphatase EYA2 (Homo sapiens), …; AlphaScreen GST-Six1/His-Eya2 binding, biochemical; stronger effect = lower value; activity change, % (test concentration not listed); actives 0.56% (n = 360,000); AID 651725, 2012; in the data active means activity change below about -65%; inconclusive means mostly about -30% to -63%; further: on the % scale 0 is the no-effect control and ±100 the full control effect
#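 Homogeneous AlphaScreen proximity assay pairing GST-Six1 with His-tagged Eya2 (added as 5X mix: 250 nM and 500 nM) in 50 mM Tris pH 8.0, 300 mM NaCl, 1 mM TCEP. Glutathione donor and nickel acceptor beads; 1 h, 37 °C, dark.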
# CtBP-E1A blk = qHTS Assay for Inhibitors of the CtBP/E1A Interaction; CtBP / adenovirus E1A interaction (AlphaScreen); AlphaScreen GST-E1A/His-CtBP binding, 1536-well; stronger effect = lower value; activity change, % (no concentration beside the values); actives 0.49% (n = 340,000); AID 651724, 2012; in the data active means activity change below about -65%; inconclusive means mostly about -30% to -63%; further: on the % scale 0 is the no-effect control and ±100 the full control effect
#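 In 5 uL wells, 23 nL compound meets equimolar GST-E1A and His-CtBP (5X stock 125 nM each) for 2 h, 37 °C. Beads (5X, 50 ug/mL) then 1 h, 37 °C, dark.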
# BAZ2B block = qHTS Assay for Inhibitors of BAZ2B. AID 504333, 2011. Bromodomain adjacent to zinc finger domain protein 2B (Homo sapiens), Q9UIF8. AlphaScreen BAZ2B-H3K14Ac peptide displacement. Potency, µM (top dose mostly 114 µM), for the others: at the highest dose activity change, negative = inhibition, actives largely listed as inhibitors. actives 4.4% (n = 360,000); further: potency means the concentration at half of the fitted maximal effect; on the % scale 0 is the no-effect control and ±100 the full control effect; nearly all actives have a fitted effect of over 60% in size
#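 In this displacement format the biotinylated H3(5-23) peptide acetylated at Lys14 serves as ligand at 50 nM, with BAZ2B at 50 nM in PBS pH 7.4 containing 0.01% Tween-20. Donor and acceptor beads are 10 ug/mL final.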
# G9a block = qHTS Assay for Inhibitors of Histone Lysine Methyltransferase G9a | G9a H3K9 monomethylation, AlphaScreen, 2 h | actives 8.8% (n = 350,000) | Potency, µM (highest dose often 102 µM), without a hit: top-dose activity, negative = inhibition, usual class: inhibitors | AID 504332, 2011; further: potency means the concentration at half of the fitted maximal effect; on the % scale 0 is the no-effect control and ±100 the full control effect; nearly all actives have a fitted effect of over 75% in size
# Target sequence (Q96KQ7 913-1193 limits assumed): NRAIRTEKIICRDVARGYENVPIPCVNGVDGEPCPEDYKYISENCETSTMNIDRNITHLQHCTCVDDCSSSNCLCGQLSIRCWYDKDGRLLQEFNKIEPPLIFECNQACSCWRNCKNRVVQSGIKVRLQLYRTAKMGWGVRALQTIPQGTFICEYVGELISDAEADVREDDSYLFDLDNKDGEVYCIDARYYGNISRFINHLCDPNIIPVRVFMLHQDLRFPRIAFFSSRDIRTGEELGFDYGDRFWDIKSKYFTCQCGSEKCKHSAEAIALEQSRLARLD
#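 G9a (20 nM) preincubated 15 min RT with compounds, then 500 nM biotinylated H3K9 peptide and 20 uM SAM added; 2 h RT reaction. Monomethyl-H3K9 product detected by AlphaScreen with anti-H3K9me1 antibody, streptavidin donor and anti-rabbit IgG acceptor beads.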
# JMJD2A Tudor inh = qHTS Assay for Inhibitors of JMJD2A-Tudor Domain; Potency, µM (series often up to 114 µM), inactives show at the highest dose activity change, negative = inhibition, usual class: inhibitors; Lysine-specific demethylase 4A (Homo sapiens), O75164; actives 4.4% (n = 390,000); AlphaScreen JMJD2A-Tudor / H3K4me3 peptide binding; AID 504339, 2011; further: potency means the concentration at half of the fitted maximal effect; on the % scale 0 is the no-effect control and ±100 the full control effect; nearly all actives have a fitted effect of over 50% in size
# HP1b chromo inh = HTS for Inhibitors of HP1-beta Chromodomain Interactions with Methylated Histone Tails; Chromobox protein homolog 1 (Homo sapiens), P83916; AlphaScreen HP1-beta / biotin-H3K9me3 peptide binding; Potency, µM (top dose mostly 114 µM), inactives show top-dose activity change, negative = inhibition, actives largely listed as inhibitors; actives 0.56% (n = 390,000); further: potency means the concentration at half of the fitted maximal effect; nearly all actives have a fitted effect of over 70% in size
# Target sequence (P83916 whole entry, looked up): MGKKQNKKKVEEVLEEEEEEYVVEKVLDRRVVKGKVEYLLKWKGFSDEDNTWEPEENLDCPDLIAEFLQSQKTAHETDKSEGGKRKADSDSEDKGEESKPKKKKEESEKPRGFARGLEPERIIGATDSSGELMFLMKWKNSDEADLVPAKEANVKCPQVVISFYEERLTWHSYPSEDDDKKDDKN
#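 HP1-beta protein (50 nM final) preincubated 30 min at room temperature with biotinylated H3(1-18)K9me3 peptide (50 nM) in PBS pH 7.4, 0.01% Tween-20, then compound added for 30 min. AlphaScreen streptavidin donor/nickel chelate acceptor beads (10 ug/mL final), 30 min dark, luminescence read.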
# The depositor's hits bear a star; ? = inconclusive; . = no result shown; [ ] = dose if it differs, or a comment. Unless noted, the call rests on the fitted dose curve; in most records, active means well fitted inhibition curve with a large enough effect; inconclusive means small, poorly fitted or top-dose-only effect; inactive means no such curve, though single readings can be large or run the other way.
SMILES,Six1-Eya2 blk,CtBP-E1A blk,BAZ2B block,G9a block,JMJD2A Tudor inh,HP1b chromo inh
O=[S+]([O-])(c1ccc2c(c1)OCCO2)N1CCN([S+](=O)([O-])c2c(O)cc(F)cc2F)CC1,.,.,.,.,-11%,.
CCOc1c2c(c(-c3ccc4c(c3)OCO4)c3cc(OC)c(OC)cc13)C(=O)OC2,.,.,.,.,-15%,-6%
COc1cc(/C=N/NC(=O)Nc2ccccc2)ccc1OC(C)=O,-7,-3,9%,7%[59 µM],11%,21%
CCOCCCN1C(=O)CN(C2CCCCCC2)C(=O)C1c1ccc(OCC)c(OC)c1 (centres undefined),.,.,-1%,10%[59 µM],-8%,18%
Cc1ccc(-c2c(C#N)c(N)nc3c2CCCC3)o1,0,-8,?,7.9µM*,-10%,40%
CC(C)c1ccc(OCCCCN2CCCCC2)cc1,8,-18,79µM*,-12%,0.79µM*,?
Cc1ccccc1NC(=O)CN1C(=O)CCn2nc(-c3cccn3C)cc21,.,.,-34%,-33%[59 µM],-21%,3%[57 µM]
O=C(COc1cccc(C(F)(F)F)c1)N1CCN(c2ccc(O)cc2)CC1,12,0,.,7.9µM*,56µM*,79µM*
COc1cccc(-c2nc(CS(=O)(=O)CC(=O)NCc3cccc(Cl)c3)c(C)o2)c1,.,.,-15%,-19%[59 µM],-11%,16%
O=C(c1cc(C(F)(F)F)cc(C(F)(F)F)c1)N1CCC2(CC1)CCN(c1ccccc1)CC2,.,.,.,-3%[12.7 µM],.,.
CC(C)CSc1n[nH]c(=S)s1,3,-11,50µM*,1.8µM*,8.9µM*,28µM*
CC(=O)Nc1cccc(N=NN2CCCCC2)c1,17,1,-28%,22µM*,-19%,4%
CCOC(=O)NC1=NCC(C)S1 (centres undefined),-6,.,-3%,-2%,3%,33%
O=S(=O)(Cc1ccccc1)N1CCN(Cc2ccccc2)CC1,-1,3,-2%,-7%[12.7 µM],-12%,18%
CCOc1ccc(C2CC(c3ccccc3C)n3nc(N)nc3N2)cc1 (centres undefined),-2,-1,-12%,?,20µM*,-9%
Cc1cc(C)c2c(n1)sc1c(=O)[nH]c(SCc3ccccc3)nc12,-1,3,-1%,?,-4%,52%
Cc1cccc(-n2c(SCc3ccc([N+](=O)[O-])cc3)nnc2-c2c[nH]c3ccccc23)c1,-16,.,-27%,45µM*,?,-20%
CCN(CC)C(=O)N1CCN(c2c([N+](=O)[O-])c(=O)oc3ccccc23)CC1,0,.,9%,13%[12.7 µM],1%,41%
CN1/C(=C/C(=S)NC(=O)C2(C)CC2(Cl)Cl)C(C)(C)c2ccccc21 (centres undefined),-66*,-72*,20µM*,?,35µM*,18µM*
N#CC1=C(N)SC(N)=C(C#N)C1c1ccoc1,.,.,25µM*,2µM*,.,.
O=C(O)CCc1ccc(-c2cccs2)n1NC(=O)c1ccc(Cl)cc1,-8,8,-38%,-3%[12.7 µM],-29%,15%
COc1cc(/C=C/c2nc3ccccc3s2)cc(OC)c1O,12,3,?,50µM*,-7%,17%

# Screening results (PubChem BioAssay)
